Source: PubChem
An excerpt weighted towards active compounds, which were near 3.8% of everything screened.
PfM18AAP inh: PfM18AAP inhibitors, malaria aminopeptidase, primary screen, biochemical, QFRET, recombinant enzyme; M18 aspartyl aminopeptidase (Plasmodium falciparum 3D7); H-Glu-NHMec fluorogenic cleavage; inhibition, % at 7.35 µM; hit rate 1.2% among 290,000;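 active = inhibition above the campaign mean inhibition over all tested compounds plus 3 SD, cut at about 28% in these data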
Pemphigus Ab inh: inhibitors of pemphigus antibody binding to DSG3, primary screen, biochemical, bead-based, flow cytometry, scFv-GFP; hit rate 0.48% among 310,000; binding (percent of control), % at 10 µM; Desmoglein-3 (Homo sapiens), P32926; DSG3-coupled beads, scFv-anti-DSG3-GFP binding; stronger effect = lower value;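 active = binding more than 3 SD below its plate's average and above zero; inconclusive = below that plate limit but binding exactly zero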
PAFAH1B3 inh: PAFAH1B3 enzyme inhibitors, primary screen, biochemical, fluorescence polarization, human. recombinant PAFAH1B3, FP-rhodamine probe. inhibition, % at 3.39 µM. hit rate 0.28% among 340,000;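 active = inhibition above the screen-wide average of all tested compounds plus 3 SD, cut at about 25% in these data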
Target sequence (Q15102 whole entry, looked up): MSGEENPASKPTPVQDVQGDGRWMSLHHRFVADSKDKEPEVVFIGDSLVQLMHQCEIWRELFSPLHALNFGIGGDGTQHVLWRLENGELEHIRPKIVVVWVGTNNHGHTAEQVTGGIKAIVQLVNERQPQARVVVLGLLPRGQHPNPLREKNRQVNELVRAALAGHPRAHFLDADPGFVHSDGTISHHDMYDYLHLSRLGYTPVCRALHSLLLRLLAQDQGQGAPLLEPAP
PAFAH1B2 inh: PAFAH1B2 enzyme inhibitors, primary screen, biochemical, fluorescence polarization, human. Platelet-activating factor acetylhydrolase IB subunit alpha2 (Homo sapiens), P68402. recombinant PAFAH1B2, FP-rhodamine activity probe. inhibition, % at 3.39 µM. hit rate 1.2% among 340,000. AID 492953, 2010;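 active = inhibition above the mean of all tested compounds plus 3 SD, cut at about 24% in these data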
Target sequence (P68402 whole entry, looked up): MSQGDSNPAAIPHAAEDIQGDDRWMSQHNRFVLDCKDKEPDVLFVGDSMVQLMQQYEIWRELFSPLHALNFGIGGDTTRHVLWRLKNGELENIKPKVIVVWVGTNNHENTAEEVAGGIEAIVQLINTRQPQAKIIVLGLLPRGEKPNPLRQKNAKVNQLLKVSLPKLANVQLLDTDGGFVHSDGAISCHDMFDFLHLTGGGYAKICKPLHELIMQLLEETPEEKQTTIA
pPAFAH FP inh: pPAFAH enzyme inhibitors, primary screen, biochemical, fluorescence polarization, human | Platelet-activating factor acetylhydrolase (Homo sapiens), Q13093 | recombinant pPAFAH, FP-rhodamine probe fluorescence polarization | inhibition, % at 3.39 µM | hit rate 1.5% among 330,000;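 active = inhibition above the mean inhibition across the screen plus 3 SD, cut at about 25% in these data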;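 note: inhibitors block binding of the rhodamine activity-based probe so polarization drops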
PAFAH2 inh: PAFAH2 enzyme inhibitors, primary screen, biochemical, fluorescence polarization, human; inhibition, % at 3.39 µM; hit rate 0.99% among 340,000; Platelet-activating factor acetylhydrolase 2, cytoplasmic (Homo sapiens), Q99487; recombinant PAFAH2, FP-rhodamine activity probe;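 active = inhibition above the mean over all tested compounds plus 3 SD, cut at about 30% in these data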;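 note: inhibitors block probe labeling of enzyme so polarization drops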
pPAFAH FP conf: pPAFAH (PLA2G7) enzyme inhibitors, confirmation, biochemical, fluorescence polarization, human. shares compounds with pPAFAH FP inh. recombinant pPAFAH, FP-Rh probe fluorescence polarization. inhibition, % at 3.39 µM. hit rate 72% among 2,300. AID 463230, 2010;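 active = mean inhibition of the triplicate above the hit cutoff set for the earlier primary screen, cut at about 25% in these data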
Of the large screens only hits and unclear results are named; the others gave an inactive call (follow-up assays come after a bar, where shown).

CCOc1ccccc1CNC(=O)C(C)n1nc(C)c2c(C)n(-c3ccccc3)nc2c1=O (configuration not stated)	pPAFAH FP inh 58.1 | pPAFAH FP conf inactive
O=C(CSc1ncn[nH]1)N1CCOCC1	none
COc1ccccc1CCc1nnc(CCC(=O)NCC(C)Oc2cccnc2)o1 (configuration not stated)	none
CC1CCN(CCCNC(=O)c2cc3c(=O)n(C)c4ccccc4c3n2C)CC1	none
O=C(Nc1cccc(S(=O)(=O)Nc2ccc(Cl)cc2)c1)c1ccc(Cl)nc1	pPAFAH FP inh 41 | pPAFAH FP conf 34
N#Cc1c2n(c(=S)n(-c3ccccc3)c1=O)CCCCC2	none
Cc1cc2c(n1-c1ccc(C(=O)O)cc1)CCCCC2	none (no result: Pemphigus Ab inh, PAFAH1B3 inh, PAFAH1B2 inh, pPAFAH FP inh, PAFAH2 inh)
COc1cc2[nH]c(=O)c(C(=O)NCc3ccc(F)cc3)c(O)c2cc1OC	none (no result: pPAFAH FP inh)
Oc1ccc(N=Nc2ccccc2-c2nn[nH]n2)c(O)c1	PfM18AAP inh 34, Pemphigus Ab inh inconclusive, PAFAH1B3 inh 40, pPAFAH FP inh 83, PAFAH2 inh 41 | pPAFAH FP conf 46
COc1cc(NC(=O)C(C)Oc2ccccc2)c(OC)cc1NC(=O)c1ccccc1 (configuration not stated)	none
O=C(Cc1cccs1)Nc1nnc(Cc2ccccc2)s1	none
CC(C)(C)SCCNS(=O)(=O)c1ccc(C#N)cc1	none
O=C(CSc1ccccn1)N/N=C/c1c[nH]c2ccccc12	none
O=C(/C=C/c1cc[n+](CC(=O)c2ccc3cccc4c3c2CC4)cc1)c1ccc2cccc3c2c1CC3	Pemphigus Ab inh 63.1, pPAFAH FP inh 71.2 | pPAFAH FP conf 86.3
O=S(=O)(c1cccs1)N1CN(Cc2ccco2)c2nc3ccccc3nc21	pPAFAH FP inh 46.4 | pPAFAH FP conf inactive
O=C(C=Cc1cccc(O)c1)c1ccccc1O	none (no result: PfM18AAP inh, pPAFAH FP inh)
Oc1ccc(/C=N/Nc2ccnc3cc(Cl)ccc23)cc1O	PfM18AAP inh 28.7, PAFAH1B3 inh 54.3, PAFAH1B2 inh 24.6, pPAFAH FP inh 35.6 | pPAFAH FP conf 44.7
O=c1nc2s/c(=C\c3ccco3)c(=O)n2nc1Cc1ccc(F)cc1	pPAFAH FP inh 40 | pPAFAH FP conf inactive
O=C(O)c1ccccc1NS(=O)(=O)c1ccc(NN=Cc2ccc(F)cc2)c([N+](=O)[O-])c1	pPAFAH FP inh 58.4 (no result: PfM18AAP inh) | pPAFAH FP conf 77.5
COc1cc(NC(=O)Nc2ccc3c(c2)OCO3)cc(OC)c1OC	none
Fc1ccc(-c2nc3ccncc3[nH]2)cc1	none
OCCOCCNc1ncnc2c1c(-c1ccccc1)cn2-c1ccccc1	pPAFAH FP inh 35 | pPAFAH FP conf inactive
COC(=NC(C)C)NC(C)C	none (no result: Pemphigus Ab inh, PAFAH1B3 inh, PAFAH1B2 inh, PAFAH2 inh)
O=C(Nc1cc(C(F)(F)F)ccc1N1CCCCC1)C1=COCCO1	none (no result: PfM18AAP inh, PAFAH1B3 inh, PAFAH1B2 inh, pPAFAH FP inh, PAFAH2 inh)
N#CCCN(CCC#N)C(=O)C1c2ccccc2Oc2ccccc21	pPAFAH FP inh 65.2 | pPAFAH FP conf inactive
O=C(COC(=O)c1cccnc1Cl)Nc1cc(S(=O)(=O)N2CCCCC2)ccc1Cl	none
CCn1c(C)cc(C(=O)COC(=O)CNC(=O)c2ccco2)c1C	none (no result: PfM18AAP inh, PAFAH1B3 inh, PAFAH1B2 inh, pPAFAH FP inh, PAFAH2 inh)
O=C1C=C(Nc2ccccc2)C(=O)c2ccccc21	none
CCOC(=O)c1c(NC(=O)/C=C/C(=O)O)sc(C)c1-c1ccc(C)c(C)c1	pPAFAH FP inh 54.0 | pPAFAH FP conf 63.4
CC(=O)Nc1ccccc1-c1ccccc1[N+](=O)[O-]	none (no result: PfM18AAP inh, pPAFAH FP inh)
CCCOc1ccc(C(C)=O)cc1CSCCC#N	none
O=C(OCC(=O)N1CCCC1)c1cccc(Br)c1	none
O=c1cc(-c2ccccc2)nc(SCCOc2ccccc2Cl)[nH]1	none
C[C@@H]1CN([C@H](C)CO)C(=O)c2cc(Br)cnc2O[C@@H]1CN(C)C(=O)c1cccc(F)c1	none (no result: PfM18AAP inh, PAFAH1B3 inh, PAFAH1B2 inh, pPAFAH FP inh, PAFAH2 inh)
O=C(CNc1ccccc1)c1ccc([N+](=O)[O-])cc1	none
Cc1ccc(S(=O)(=O)CCC(=O)OCCOc2ccc(Br)cc2)cc1	none (no result: PfM18AAP inh, PAFAH1B3 inh, PAFAH1B2 inh, pPAFAH FP inh, PAFAH2 inh)
CC(=O)NCCc1nc2cc(NS(=O)(=O)c3ccc(Cl)cc3)ccc2n1C	none
CCc1cc(=O)oc2cc(C)c(CN3CCCCC3)c(O)c12	pPAFAH FP inh 47.5 (no result: Pemphigus Ab inh) | pPAFAH FP conf inactive
CCN1CCN(C(=O)CCc2nnc(CCc3ccccc3OC)o2)[C@@H](C)C1=O	none
Cc1ccc(C(=O)NCc2ccco2)cc1S(=O)(=O)N1CCOCC1	none
CCCOc1ccc(C(C)=O)cc1CSc1nc(O)cc(=O)[nH]1	pPAFAH FP inh 34.7 | pPAFAH FP conf inactive
Nc1cc2nc3ccccc3oc-2cc1=O	pPAFAH FP inh 36.0 | pPAFAH FP conf inactive
O=C(NNC(=O)C1CC=CCC1C(=O)O)c1ccc(Cl)cc1 (configuration not stated)	none
O=C(O)CN1C(=O)/C(=C\c2cc(Br)ccc2OCc2ccc(Cl)cc2Cl)SC1=S	pPAFAH FP inh 52.2, PAFAH2 inh 33.1 | pPAFAH FP conf 66.9
O=C(O)c1ccc(N/N=C/c2ccc(-c3ccc(Cl)cc3Cl)o2)cc1	pPAFAH FP inh 50.7 | pPAFAH FP conf 47.0
CCCC1Nc2ccc(C(=O)O)cc2C2C=CCC12 (configuration not stated)	PAFAH1B3 inh 31.8, pPAFAH FP inh 46.0, PAFAH2 inh 44.1 | pPAFAH FP conf 31.4
CCc1cc(=O)oc2cc(C)c(CN3CCCC3)c(O)c12	pPAFAH FP inh 63.5 | pPAFAH FP conf inactive
CC1=CN2C(=N)/C(=C/c3ccc([N+](=O)[O-])o3)C(=O)N=C2S1	pPAFAH FP inh 43.7 | pPAFAH FP conf 29.6
COC(=O)c1ccccc1NC1=C/C(=N\S(=O)(=O)c2ccc(C(=O)O)cc2)c2ccccc2C1=O	PAFAH1B3 inh 71, PAFAH1B2 inh 53, pPAFAH FP inh 37, PAFAH2 inh 72 | pPAFAH FP conf 39
